This is part of a sample that, as a whole, favours compounds with a hit. Of some 83,000 tested, about 20% had one in any assay.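 Assay: single dose, 48 h. Readout: percent growth (0 = no net growth; negative = cell death). Active: <10.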 Values without a mark were called inactive. Calls of active or inactive are those of the source.

Test systems include T-47D breast; BT-549 breast; MDA-MB-435 melanoma; SW-620 colon; MCF7 breast; HCT-116 colon; HCC-2998 colon; KM12 colon.
What all share (assay): NCI-60 one-dose screen, 48 h (100 = growth as untreated, 0 = no growth, -100 = all killed)
Holding throughout (settings): 10 µM unless noted

With `Cc1cc([N+](=O)[O-])ccc1NC(=O)c1ccc2c(c1)nc(-c1ccccc1)n2C1CCCCC1`, the growth in the assay on T-47D breast is 59.8%; with BT-549 breast, 77.1%; with MDA-MB-435 melanoma, 92.2%; with SW-620 colon it was 97.6%; in the assay with MCF7 breast, 77%; in the assay on HCT-116 colon, 65.7%. The results for the growth with HCC-2998 colon and with KM12 colon were 88.3% and 69.3%, respectively.

For `Cc1cc(C(=O)Nc2cc(Nc3ncccc3-c3ncnc4nc[nH]c34)ccc2F)cc(C(C)(C)C#N)c1`, the growth in the assay on T-47D breast was 47%; in the assay with BT-549 breast, 54.5%; in the assay with MDA-MB-435 melanoma it was 33.2%; in the assay on SW-620 colon, 34.3%; with MCF7 breast it was 62.4%; in the assay on HCT-116 colon it was 14.1%. The growth in the assay with HCC-2998 colon was 35.3%; in the assay on KM12 colon, 35.9%.

For the compound `C/C(=N\NC(=O)c1ccc(C(C)(C)C)cc1)c1ccc(O)cc1O`, the growth in the assay with T-47D breast was 24.4%; in the assay with BT-549 breast, 31.2%; in the assay on MDA-MB-435 melanoma it was 27.7%; in the assay with SW-620 colon it was 29.9%; with MCF7 breast, 4.92% (active); with HCT-116 colon, 18.5%. Moreover, the growth in the assay on HCC-2998 colon is 8.71% (active); with KM12 colon, 22.8%.

Consider `CCCCCCCCCCCCCC[n+]1ccc2c(C)c3c(c(C)c2c1)c1cc(O)ccc1n3CC`, for which the growth was -25.5% (active) in the assay with T-47D breast; -74.3% (active) in the assay on BT-549 breast; -92.6% (active) in the assay with MDA-MB-435 melanoma; -72.2% (active) with SW-620 colon; -70.3% (active) in the assay on MCF7 breast; -79.4% (active) with HCT-116 colon. For the same compound, the growth with HCC-2998 colon is -64.6% (active); with KM12 colon, -67.3% (active).

As to `COc1cc2c(c(OC)c1OC)CCC(c1cccc(C(=O)Nc3ccc([N+](=O)[O-])cc3)c1)O2` (configuration not stated), the growth with T-47D breast was 9.09% (active); in the assay with BT-549 breast, 27.4%; with MDA-MB-435 melanoma, 54.5%; with SW-620 colon it was 77.7%; in the assay with MCF7 breast it was 45.9%; with HCT-116 colon it was 40.4%. In addition, the growth with HCC-2998 colon is 68.3%; in the assay on KM12 colon it was 57.7%.

For the compound `COc1cc2cc(Oc3ccc(NC(=O)Nc4ccc(F)c(C(F)(F)F)c4)cc3)c(C)nc2cc1OCCN1CCCCC1`, the growth with T-47D breast was 78.5%; in the assay with BT-549 breast, 85.3%; with MDA-MB-435 melanoma, -92.5% (active); in the assay with SW-620 colon, -76.2% (active); in the assay on MCF7 breast, -75% (active); in the assay on HCT-116 colon, -89.8% (active). For the same compound, the growth in the assay on HCC-2998 colon is 96.9%; with KM12 colon, -79.9% (active).

In the case of `Cc1nc2cccc(NCc3ccc(C(=O)NO)cc3)c2c(=O)n1-c1ccccc1`, the growth in the assay with T-47D breast is 17.5%; in the assay on BT-549 breast, 73.4%; with MDA-MB-435 melanoma, 27%; in the assay on SW-620 colon, 7.22% (active); in the assay with MCF7 breast, 67.1%; with HCT-116 colon, -32.6% (active). Besides, the results for the growth in the assay on HCC-2998 colon and in the assay on KM12 colon were 86.3% and 29.8%, respectively.

As for `CCNc1nc(-c2ccc(Cl)c(OC)c2)c(-c2ccnc(NCCNS(=O)(=O)c3ccc(Cl)cc3)n2)s1`, the growth in the assay on T-47D breast is 32.5%; in the assay on BT-549 breast it was 5.74% (active); in the assay on MDA-MB-435 melanoma it was 6.21% (active); with SW-620 colon it was 29.5%; in the assay with MCF7 breast it was 6.61% (active); in the assay with HCT-116 colon it was 7.13% (active). For the same compound, the values for the growth in the assay on HCC-2998 colon and in the assay with KM12 colon were 56.3% and 48.8%, respectively.

As to `O=C(CSc1nc(-c2ccccc2)cn1-c1ccc(Cl)cc1)c1ccc([N+](=O)[O-])cc1`, the growth with T-47D breast was 71.3%; in the assay on BT-549 breast it was 86.8%; in the assay on MDA-MB-435 melanoma, 83.5%; in the assay with SW-620 colon it was 73.8%; with MCF7 breast, 76.1%; with HCT-116 colon it was 66.9%. Also, the growth with HCC-2998 colon was 99.6%; in the assay with KM12 colon, 82.6%.

Take `COc1cc2ncnc(Nc3ccc(S(=O)(=O)Nc4cc(C)on4)cc3)c2cc1OCCCN1CCOCC1`: the growth was 84.4% in the assay with T-47D breast; 91.6% with BT-549 breast; 106% in the assay on MDA-MB-435 melanoma; 106% with SW-620 colon; 96.1% with MCF7 breast; 102% with HCT-116 colon. Also, the growth was 107% in the assay with HCC-2998 colon and 103% in the assay with KM12 colon.

For `CCOc1ccc(N2C(=O)CCSC2=S)cc1`, the growth is 104% in the assay on T-47D breast; 108% in the assay on BT-549 breast; 98% with MDA-MB-435 melanoma; 104% in the assay with SW-620 colon; 100% in the assay on MCF7 breast; 112% in the assay with HCT-116 colon. Besides, the growth was 104% with HCC-2998 colon and 107% in the assay on KM12 colon.

For `C=C1/C(=C\C=C2/CCC[C@]3(C)[C@@H]([C@H](C)CCCC(C)(C)O)CC[C@@H]23)C[C@@H](OC(=O)CBr)C[C@@H]1O`, the growth is 81.7% with T-47D breast; -58.1% (active) in the assay on BT-549 breast; 90.4% in the assay with MDA-MB-435 melanoma; 70.7% with SW-620 colon; 34.9% with MCF7 breast; 80.9% with HCT-116 colon. The growth was 107% in the assay on HCC-2998 colon and 57.9% in the assay with KM12 colon.

With `COC(=O)c1cc(-c2ccc(OC)c(OC)c2)[nH]c1N/N=C/c1c(Cl)cccc1Cl`, the growth in the assay on T-47D breast was 40.9%; in the assay with BT-549 breast it was 37.7%; with MDA-MB-435 melanoma, -18.3% (active); in the assay on SW-620 colon, 21.3%; in the assay on MCF7 breast, 14.6%; in the assay on HCT-116 colon, 14.5%. Besides, the figures for the growth in the assay with HCC-2998 colon and in the assay on KM12 colon were 53.2% and 28.7%, respectively.

As to `CCOC(=O)c1c2c(n3ccc(NC(=O)CCN4CCCC4)cc13)C(=O)c1ncccc1C2=O`, the growth was -43.9% (active) in the assay with T-47D breast; -73.8% (active) with BT-549 breast; -68.5% (active) in the assay with MDA-MB-435 melanoma; -82.9% (active) in the assay on SW-620 colon; -66.6% (active) in the assay with MCF7 breast; -82.8% (active) with HCT-116 colon. Moreover, the results for the growth in the assay with HCC-2998 colon and with KM12 colon were -83.5% (active) and -89.4% (active), respectively.
